We go through eight compounds from PubChem BioAssay (NCI).

Holding throughout (assay): NCI-60 one-dose screen, 48 h (100 = growth as untreated, 0 = no growth, -100 = all killed)
For one assay, the system named is DU-145 prostate. The note with it: 10 µM unless noted.
In a further assay the test system is K-562 leukemia. The note with it: 10 µM unless noted.
In a further assay the test system is MALME-3M melanoma. The note with it: 10 µM unless noted.
The subject of the next assay is MDA-MB-231 breast. The note with it: 10 µM unless noted.
The subject of another assay is RXF 393 renal. To be noted: 10 µM unless noted.
In the next assay the test system is SF-268 CNS. To be noted: 10 µM unless noted.
A further assay concerns SF-295 CNS. The note with it: 10 µM unless noted.
A further assay has as its system SF-539 CNS. To be noted: 10 µM unless noted.
In the next assay the test system is UACC-257 melanoma. To be noted: 10 µM unless noted.
For a further assay, the system named is M14 melanoma. The note with it: 10 µM unless noted.
Another assay has as its system HCT-15 colon. To be noted: 10 µM unless noted.
In a further assay the test system is HT29 colon. To be noted: 10 µM unless noted.
A further assay relates to SNB-75 CNS. To be noted: 10 µM unless noted.
A further assay deals with SNB-19 CNS. The note with it: 10 µM unless noted.
A further assay concerns U251 CNS. To be noted: 10 µM unless noted.
A further assay has as its system PC-3 prostate. To be noted: 10 µM unless noted.
In a further assay the test system is SK-MEL-5 melanoma. The note with it: 10 µM unless noted.
For another assay, the system named is UACC-62 melanoma. To be noted: 10 µM unless noted.
A further assay has as its system SK-MEL-28 melanoma. The note with it: 10 µM unless noted.
The test system of the next assay is LOX IMVI melanoma. To be noted: 10 µM.

This is part of a sample that, as a whole, favours compounds with a hit. Of some 83,000 tested, about 20% had one in any assay.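 Interpretation: 100, growth as untreated; towards 0, rising growth inhibition; 0, no net growth; 0 to -100, cell death. Compounds scoring below 10 were considered active.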 Unmarked numbers belong to inactive results. Activity calls are given as the source filed them.

`CC1(C)CC[C@]2(C(=O)O)CC[C@]3(C)C(=CCC4[C@@]5(C)C[C@@H](O)[C@@H]6OC(c7ccco7)OC[C@@]6(C)C5CC[C@]43C)C2C1` (some centres not stated): the growth was 29.1% in the assay on DU-145 prostate; 21.2% in the assay on K-562 leukemia; 9.79% (active) with MALME-3M melanoma; 59.7% in the assay on MDA-MB-231 breast; 32.4% with RXF 393 renal; 31.9% in the assay with SF-268 CNS. Further, the growth is 24.5% in the assay on SF-295 CNS; 21.9% in the assay with SF-539 CNS; 1.3% (active) in the assay with UACC-257 melanoma; 23.3% in the assay with M14 melanoma; 20.7% in the assay on HCT-15 colon; 21.3% in the assay with HT29 colon. Besides, the growth was 72.2% in the assay with SNB-75 CNS; 28.4% in the assay with SNB-19 CNS; 16.8% with U251 CNS; 20.8% in the assay on PC-3 prostate; -33.2% (active) in the assay with SK-MEL-5 melanoma; -7.05% (active) in the assay with UACC-62 melanoma. In addition, the growth with SK-MEL-28 melanoma was 24.9%.
Take `CC1(C)CC[C@]2(C(=O)Nc3ccccc3)CC[C@]3(C)C(=CCC4[C@@]5(C)C[C@@H](O)[C@H](O)[C@@](C)(CO)C5CC[C@]43C)C2C1` (some centres not stated): the growth with DU-145 prostate was 76.8%; with K-562 leukemia it was 33.3%; in the assay with MALME-3M melanoma, 73.9%; in the assay on MDA-MB-231 breast it was 53.5%; in the assay with RXF 393 renal it was 17.6%; with SF-268 CNS it was 61.2%. The growth in the assay on SF-295 CNS is 50.4%; in the assay with SF-539 CNS it was 63%; in the assay with UACC-257 melanoma, 65.6%; in the assay with M14 melanoma, 56.1%; in the assay with HCT-15 colon, 42.5%; in the assay on HT29 colon, 22.1%. Also, the growth is 85.5% with SNB-75 CNS; 51.1% with U251 CNS; 20.4% in the assay with PC-3 prostate; 20.2% in the assay on SK-MEL-5 melanoma; 57.5% in the assay on UACC-62 melanoma; 53.1% with LOX IMVI melanoma. In the assay with SK-MEL-28 melanoma, the growth is 70.6%.
On to `CCCCSc1nc(NCCc2c[nH]c3ccccc23)c(C#N)c(-c2ccc(F)cc2)n1`, for which the growth with DU-145 prostate was 66.4%; in the assay on K-562 leukemia, 22.2%; in the assay on MALME-3M melanoma, 90.9%; with MDA-MB-231 breast it was 52.2%; in the assay with RXF 393 renal, 65.2%; in the assay with SF-268 CNS, 54.9%. Further, the growth with SF-295 CNS was 62.1%; in the assay with SF-539 CNS, 65.2%; in the assay on UACC-257 melanoma, 97.9%; in the assay with M14 melanoma it was 65.9%; in the assay on HCT-15 colon it was 28.8%; in the assay on HT29 colon it was 25.4%. Moreover, the growth in the assay on SNB-75 CNS was 74.2%; in the assay on U251 CNS, 45.6%; in the assay with PC-3 prostate, 28.5%; in the assay on SK-MEL-5 melanoma, 37.6%; in the assay on UACC-62 melanoma, 61.4%; in the assay on LOX IMVI melanoma, 36.1%. The growth with SK-MEL-28 melanoma was 81.4%.
With `CC(=O)OC[C@@]1(C)C2CC[C@]3(C)C(CC=C4C5CC(C)(C)CC[C@]5(C(=O)Nc5ccc(F)cc5)CC[C@]43C)[C@@]2(C)C[C@@H](OC(C)=O)[C@@H]1OC(C)=O` (some centres not stated), the growth in the assay on DU-145 prostate is 47.4%; in the assay on K-562 leukemia, 22.4%; in the assay with MALME-3M melanoma, 58.2%; in the assay with MDA-MB-231 breast, 65.5%; with RXF 393 renal, 87.4%; with SF-268 CNS, 57.4%. Also, the growth with SF-295 CNS was 23.4%; in the assay on SF-539 CNS, 40.2%; in the assay with UACC-257 melanoma it was 26.8%; with M14 melanoma it was 48.1%; in the assay on HCT-15 colon, 33.8%; in the assay with HT29 colon it was 34.7%. Also, the growth was 54.4% with SNB-75 CNS; 40.3% with U251 CNS; 34.5% in the assay on PC-3 prostate; 8.24% (active) in the assay with SK-MEL-5 melanoma; 30.3% in the assay with UACC-62 melanoma; 11.1% in the assay with LOX IMVI melanoma. In addition, the growth with SK-MEL-28 melanoma was 58.6%.
For the compound `O=c1[nH]c2ccccc2cc1CSc1cccc(Nc2nccc(-c3ccc4ccccc4c3)n2)c1`, the growth with DU-145 prostate is 89.6%; in the assay on K-562 leukemia, 64.3%; in the assay with MALME-3M melanoma it was 92%; in the assay on MDA-MB-231 breast, 95.6%; in the assay with RXF 393 renal, 81.3%; with SF-268 CNS, 98.1%. Moreover, the growth is 88% in the assay with SF-295 CNS; 98.3% in the assay on SF-539 CNS; 99.3% in the assay with UACC-257 melanoma; 86.7% with M14 melanoma; 65.1% in the assay on HCT-15 colon; 81.8% with HT29 colon. The growth is 84.6% in the assay on SNB-75 CNS; 81.9% in the assay on U251 CNS; 71% with PC-3 prostate; 63.8% in the assay on SK-MEL-5 melanoma; 95.2% with UACC-62 melanoma; 87.4% in the assay on LOX IMVI melanoma. Further, the growth with SK-MEL-28 melanoma is 106%.
Turning to `CN(C)c1ccnc(NCCCSC(c2ccccc2)(c2ccccc2)c2ccccc2)c1`, the growth in the assay on DU-145 prostate is 46.2%; in the assay with K-562 leukemia, -36.6% (active); in the assay with MALME-3M melanoma, -94.6% (active); in the assay with MDA-MB-231 breast, 31%; in the assay with RXF 393 renal, 6.09% (active); in the assay with SF-268 CNS, 78.8%. Further, the growth in the assay on SF-295 CNS is 17%; in the assay on SF-539 CNS, 41.6%; in the assay with UACC-257 melanoma it was -26.9% (active); in the assay on M14 melanoma it was -70.8% (active); with HCT-15 colon it was 10.7%; with HT29 colon it was -51.8% (active). For the same compound, the growth with SNB-75 CNS was 63.1%; in the assay with U251 CNS, 6.61% (active); with PC-3 prostate, 7.71% (active); in the assay with SK-MEL-5 melanoma it was -98.4% (active); with UACC-62 melanoma it was 28.6%; with LOX IMVI melanoma, 47.9%. Besides, the growth with SK-MEL-28 melanoma was -77.3% (active).
As for `COc1cc2c(c(OC)c1OC)C(=O)CC(c1cccc(NC(=O)c3cc(NC(=O)[C@H](C)N)ccc3Cl)c1)O2` (some centres not stated), the growth in the assay on DU-145 prostate was 36%; in the assay with K-562 leukemia, 9.72% (active); with MALME-3M melanoma, 45.5%; with MDA-MB-231 breast, 52.5%; in the assay with RXF 393 renal it was 32.1%; in the assay with SF-268 CNS, 50.5%. Further, the growth with SF-295 CNS was 110%; with SF-539 CNS, 44.3%; in the assay with UACC-257 melanoma, 62.9%; in the assay on M14 melanoma, 44.3%; in the assay on HCT-15 colon, 24.5%; in the assay with HT29 colon, 59.5%. Also, the growth in the assay on SNB-75 CNS was 76.1%; with U251 CNS it was 20.9%; in the assay with PC-3 prostate, 22%; with SK-MEL-5 melanoma, 24.9%; in the assay on UACC-62 melanoma it was 34%; in the assay with LOX IMVI melanoma it was 15.7%. Further, the growth in the assay with SK-MEL-28 melanoma is 63%.
Regarding `Clc1cccc(-c2ccc(OCCCN3CCN(c4ccncc4)CC3)cc2)c1`, the growth is 35.2% in the assay on DU-145 prostate; -50.3% (active) in the assay with K-562 leukemia; -87% (active) in the assay with MALME-3M melanoma; -83.4% (active) in the assay on MDA-MB-231 breast; -67.1% (active) in the assay with RXF 393 renal; 33.1% with SF-268 CNS. Also, the growth was -80.8% (active) in the assay on SF-295 CNS; -81.2% (active) in the assay on SF-539 CNS; 25.1% in the assay on UACC-257 melanoma; -64.8% (active) in the assay on M14 melanoma; -69.8% (active) in the assay on HCT-15 colon; -57.5% (active) in the assay on HT29 colon. The growth with SNB-75 CNS is 42.8%; with U251 CNS it was -73.6% (active); in the assay with PC-3 prostate it was -8.32% (active); with SK-MEL-5 melanoma, -98% (active); in the assay with UACC-62 melanoma, -74.3% (active); with LOX IMVI melanoma, -94.9% (active). The growth in the assay on SK-MEL-28 melanoma was -68.5% (active).
